From the supplement of paper PMC10681739

Assays:
ETS1 [1] = biological target: T1, ETS1 (UniProt P14921); test: ETS1 binding intensity (PBM fluorescence), ETS1 alone (arbitrary fluorescence units); higher = stronger binding; conditions: ETS1 concentration 1 nM; RUNX1 concentration 0 nM
T1 sequence: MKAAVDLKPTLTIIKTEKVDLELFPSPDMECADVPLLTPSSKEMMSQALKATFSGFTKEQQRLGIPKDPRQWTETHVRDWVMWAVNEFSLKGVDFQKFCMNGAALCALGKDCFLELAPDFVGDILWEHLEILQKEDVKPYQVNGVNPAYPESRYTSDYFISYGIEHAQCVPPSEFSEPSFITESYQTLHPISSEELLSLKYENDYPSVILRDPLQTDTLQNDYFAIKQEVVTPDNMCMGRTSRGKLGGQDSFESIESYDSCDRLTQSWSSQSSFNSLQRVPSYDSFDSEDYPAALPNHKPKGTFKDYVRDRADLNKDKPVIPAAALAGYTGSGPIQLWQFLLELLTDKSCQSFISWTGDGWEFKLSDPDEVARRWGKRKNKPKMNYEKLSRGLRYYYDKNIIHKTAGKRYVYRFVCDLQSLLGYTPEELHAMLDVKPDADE

RUNX1 [2] = biological target: RUNX1 (UniProt Q01196); test: RUNX1 binding intensity (PBM fluorescence), RUNX1 alone (arbitrary fluorescence units); higher = stronger binding; conditions: RUNX1 concentration 2 nM; ETS1 concentration 0 nM
Sequence of RUNX1 (Q01196 whole entry): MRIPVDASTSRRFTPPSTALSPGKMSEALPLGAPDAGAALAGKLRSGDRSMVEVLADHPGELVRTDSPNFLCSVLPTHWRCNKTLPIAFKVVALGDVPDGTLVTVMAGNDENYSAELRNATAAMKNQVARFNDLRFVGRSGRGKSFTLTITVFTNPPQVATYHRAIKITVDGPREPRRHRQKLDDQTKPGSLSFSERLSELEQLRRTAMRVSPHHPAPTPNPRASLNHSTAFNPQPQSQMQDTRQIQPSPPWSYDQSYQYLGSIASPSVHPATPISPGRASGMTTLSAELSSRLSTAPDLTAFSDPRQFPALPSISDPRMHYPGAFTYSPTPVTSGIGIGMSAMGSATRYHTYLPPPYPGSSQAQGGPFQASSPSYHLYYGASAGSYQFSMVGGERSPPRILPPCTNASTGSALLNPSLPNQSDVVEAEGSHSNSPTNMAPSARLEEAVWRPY
Description: (§1)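 Cooperative gcPBM on 36-bp genomic probes with neighbouring ETS1 and RUNX1 sites. Recombinant human RUNX1 (2 nM) was incubated alone or with ETS1 (25 nM) and detected with anti-RUNX1 antibody plus Alexa488 secondary. Values are medians over 4 replicate spots; the RUNX1+ETS1 data were normalised to the RUNX1-only data. The probes sit in constant array flanks that are not printed.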

RUNX1 [3] = biological target: RUNX1 (UniProt Q01196); test: RUNX1 binding intensity (PBM fluorescence) in presence of ETS1, normalised to RUNX1-only experiment (arbitrary fluorescence units); higher = stronger binding; conditions: RUNX1 concentration 2 nM; ETS1 concentration 25 nM
Description: as §1

ETS1 [4] = biological target: T1, ETS1; test: ETS1 binding intensity (PBM fluorescence) in presence of RUNX1, normalised to ETS1-only experiment (arbitrary fluorescence units); higher = stronger binding; conditions: ETS1 concentration 1 nM; RUNX1 concentration 25 nM
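Throughout, for RUNX1 binding intensity (PBM fluorescence) in presence of ETS1, normalised to RUNX1-only experiment: Full-length recombinant human ETS1 or RUNX1 bound to double-stranded 36-bp genomic probes on microarrays, detected by protein-specific primary antibody and Alexa488 secondary, spot fluorescence as median of four replicate spots.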
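Throughout, for RUNX1 binding intensity (PBM fluorescence), RUNX1 alone: Full-length recombinant human RUNX1 bound to double-stranded 36-bp genomic probes on a high-density microarray, scored as Alexa488 fluorescence per spot via anti-RUNX1 antibody, median of four replicate spots.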

Sequence	ETS1 binding intensity (ETS1 [1])	RUNX1 binding intensity (RUNX1 [2])	RUNX1 binding intensity (RUNX1 [3])	ETS1 binding intensity (ETS1 [4])
GAAGTGTGCTCTTCCGGTACCTGCGGTTCGTTGCGC	1770	808	2670	–
AGTCAGCAGAGAGGAAGTGGTTAGTCCTGCCTTGAA	2240	742	1870	4900
GAGGCCCAGGATGTGGCTGGAGGCCTGTGGTGGGAC	630	700	864	–
ATCTCAACTAGGAAATGTTTTTGTGACCACAAAGGG	620	958	949	–
GGGACAGACTCTCCAGGATGTGGTTGGATTTTGGGC	1520	754	1040	–
ACACAGGAAGCAAAAGTTAAGCTATAAAACCCGCAA	571	969	1240	765
AGGCCTCGCTTCCTCTCCTGACCACACCCTGCAGCT	446	1160	1800	590
TAGCCACTAACCGGAAACGTTAAACCACAGCTCCGT	10100	1180	7440	–
CCTGTACGGAAGCTACTCTGGTTTCATGTGGTTTCA	441	904	1030	654
GAAGGCGGTTCCGGTTCGCGGCGGTTCCCGGGTTTT	515	794	1820	–
GCTCTGGGTCACACAGGATGTGGTTTTTGAAGTTTG	8060	1210	10400	–
CAGATCCGGCGTGGACGAAGCTCGGGAACCACAACA	353	798	1150	–
AACAACTGACCGGACAGAACACAGCCACAAAACACG	606	936	928	544
GCGCGGACAGAGAAAGGATGTGGTATAGCAGAAAGT	1500	727	884	–
GCTGCCACTTCCCTTGCTTATTTCATGTGGTTTGGA	552	1230	1980	794
GTGCTGAGCAGCTTCCCGTCTGCGGTGAAGACAGCC	396	1150	1930	–
CCCACAGGAAATCCCCTGGTCTGTGGCGCCTCTGAT	881	766	1110	823
CGAAACGCGTTCCCCGGAAACCGCGCCCGGCTCCGA	1810	763	1090	3230
GTGGGGCAGGATGTGCTTGCCTGGCTGCGGTTGGAC	2170	877	2230	–
AGGTACCAGGCCCGGAAACCACGGAAAGGGGAACTT	3050	862	1100	–
AGTTGGTTCCTTCCGGTGGGTTTGTGGGTTTGGGGT	1420	870	2390	–

Sequence	ETS1 binding intensity (ETS1 [1])	RUNX1 binding intensity (RUNX1 [2])	RUNX1 binding intensity (RUNX1 [3])	ETS1 binding intensity (ETS1 [4])
CTGACGCATTTCCGGCCTTTGCGGTTGATCGGTCAT	5220	4410	18100	–
CATGGGGAGGAGGAAGTGGTGGCGGCCGCAGGCCAG	1040	799	1070	–
TCCGGAAATAGATAATATCTAGTTAAACCTCAAAAT	1540	786	965	2850
ACGAGGTTGGCCTCATCCGGTGGTTTTCGCAGCACG	1290	837	1710	1280
TGTCCGCACCCCACTTCCGCCCCGCAGAGGGCAACG	2960	890	3130	3480
TGAGCCTTGGAAGGAAATGATTCACCACAATACTGT	741	831	867	–
CTGAAACAGGAAACAGACAAAGCCACAAGGTTCGCA	1840	746	1780	–
GAACCTGGGAGGCGGAAGTTGCGGTTAGCCGAGATC	6030	13500	56300	–
ATGCCTTCTTCCAGAGGATGTGGTCGCTACTAGTGG	1320	725	868	–
GGCAACCGGCCCCGGAAGTTGCGGCAGGTGCGTCCA	5780	685	1640	8090
TACTACTTACCAGCAGGATGTGGTCCCTGCCCACTG	3230	809	1250	–
TGTGAACTGACAGGATGTGGTACAAGGCTTACAAAG	4830	730	1780	–
CGCCGAACTTCCGGCAGTAAATTCCGTGGTTTCCCT	2800	911	2400	–
AGCCGTCATTCAGGATGTGGTGACAGACATGGAGAC	1200	769	1320	–
AGCTCAATTTCCTGGCGTGTAACATGGCCACAAGGG	827	830	1390	595
TTTCGAGAAAACCGGAAGTGCGTGGTCACGCCCCGC	29400	733	1670	38100
GCGCAAAGCCGGAAGGAGGGGTTTGCGGCTGGGGAG	1730	769	1360	–
GACAAAACACAGAAAGGAAGTGGTCAACTATTGCAC	2510	835	1600	4930
ACTCGGGAATGTCCGGTCGTGGTAAGCAGGGTGGCA	516	803	1680	529
GCACTGTGGGAGGAAGTGGGTATGTGGTGAGCTCTT	1650	856	1560	4990
GTTTTCAAGGCAGGAAGTGGCTGTGGTGGCACGGAG	13700	789	1570	21300

Sequence	ETS1 binding intensity (ETS1 [1])	RUNX1 binding intensity (RUNX1 [2])	RUNX1 binding intensity (RUNX1 [3])	ETS1 binding intensity (ETS1 [4])
CAGCTCCGACTTCCGGGTGCGGTACGGCGAAGCAGA	1320	756	2140	1610
GTTCCTAGGCAGGCAGGATGTGGCTATAAGCTACAT	4700	819	1150	6220
TCCCCTCTCCCCATCCGCCCGAGACCACAGCCACTC	592	1340	1570	495
TATTCATGACATCCTGTCGGGCTTGTGGGCTGCGTA	1020	704	1430	1590
CCCTCCTCTTTCGTTTCCTAACCGCAAATTCCATCA	487	58200	53700	1720
AGCTCTGCCAGGAAGTGAGAACCACAGGCCTCCCCT	1570	837	1350	3140
AACTGCCTGGTGGCCGGAAACCGCTGGAGGGAGGGC	4740	793	1130	10100
AGGACCTAACACTCAGGAAGTGGTCAACCTTGCTGC	2760	897	1420	3710
GCGCCGGTGACGGAAGTGCGGTGTTGAGCGCCGGCG	2430	758	1300	3070
GACAGTCATGTTTCAGGATGTGGTTTTAGCCAAAGG	1550	816	1710	13200
AGAACAGCAGGAAATAAATACCCACCTCAGGACTGC	959	822	887	1050
GGCTGCAGGAAGTGGGAAGGTGTGGCTTTGAGTCTC	1830	755	1820	2460
GCCGTCACTTCCGTCATTCAAACCGCCCGCCAATGG	823	1050	2520	1160
TATGGGGCCGGAAGCCATTCACCACAAACACTGTGT	2430	953	3610	9050
TTTCTGACACTCTCAGGATGTGGGTTTTCGCACTGT	1230	797	1350	6000
CCCGCCGGAAGGACGCGTCTGCGTCTCTGCGGCGAG	680	688	955	1010
AACACCACTTCCTACTGTGAAACCACACTGTATTTG	456	1200	2980	588
TGTGCTGACTACAGGATGCTGTGGTTAGTCAGGTTG	1690	809	1720	13800
TACATCTTCAGAGGAAGTGGGTTTGTGTATCTTTGA	2460	786	1380	3750
GCCCAATTCCCGAATCCGGTCTGCGGCGCGCTCGGG	583	768	1170	507
GGGGAAGAGGGGAGGATGTCTGAGGTTTTAATTGTA	523	861	793	689

Sequence	ETS1 binding intensity (ETS1 [1])	RUNX1 binding intensity (RUNX1 [2])	RUNX1 binding intensity (RUNX1 [3])	ETS1 binding intensity (ETS1 [4])
CCGCTGAGAACAGGATGTGGGTGTCAGGAGGTGAAG	4850	765	1530	7410
CAGCTGCTGACAGGAAAACCACAGTGGAAGGGGAAG	848	898	1050	1550
GACCAGGCGAGAGGATGTGGGTATGAGGGAGGAGCT	819	835	1090	1640
CACTTCCTATCGCTACATAACAAATTACCACAGACT	451	2490	6310	642
AGATCAACTTCCACATCCGGTGGTAACAGGGCCCTA	5380	835	2970	5560
TCTGTGACTACGCGGATGTTGTGGGCGGCTACATGC	1000	749	869	1810
CCCGCTACACAAGGCGGATGTGGTACCCTCACTTGT	3810	891	1530	6380
GGGGCGGCTTCCGGCGGCGTGACCTGACCGCAAGAG	995	2950	9110	4920
TGATAAAACACAGGATGTGGTAAGGGAGCTGGCCAA	3350	682	4550	14200
TATTGTGTACTTCCCCTTCATGTTGTGGTTGGCTTT	449	1120	1560	619
TCTTGAGGGTCAGGATGTGGTGAGGCCAGAGAAGGC	951	808	1420	2120
GCCACTTCCGGTCACTCCCCGCTGCGGCCTCGCGCT	7030	1190	3940	8280
ACTCACTTCCGTTTAGCTTATCAACCACCAAGAGAC	1020	1390	3210	1060
CGGGGATGGGATTTCCGGTGGTTTTTCTTCACTTTC	4490	851	3240	4760
TGCGCGCCGGCTTCCGCTGCGGCCAGTCGGGCGGCG	668	647	1240	635
GCGGCGAACCGGACGCCCCAACCACCCGCCCCCCAC	1710	987	1060	1470
CCTGCCTGAGGCAGGAAGCCGCAGCTGAGGGACGGC	2980	761	1280	5390
GGTTCATTTCCTTTTCCTCCTTGTGGTATAAAAGAG	697	1210	2890	985
TTTACAGGAAATATCCAGAACAGGTAAACCCACAGA	778	796	926	1630
CGTCACTTCCCACGCGACTGCCTGCGGGAAACATGG	550	1150	1680	704
TTCAACAAGGTTTTCCTGTGGTTACCCCATGCTTTG	364	1040	1680	451
